# Measurements as given in article PMC5540273 (PLoS ONE, 2017).
# System: T1, MLK1
# T1 construct: gene MAP3K9
# Conditions: concentration: 1 μM,replicates: in singlicate; n = 1
# 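Further: KINOMEscan kinase panel screen.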
row,SMILES,%Inh [%]
1,O=C(Nc1cccc(Oc2ccc3nccn3n2)c1)Nc1cccc(C(F)(F)F)c1,0
2,CN(c1ccccc1CNc1nc(Nc2ccc3c(c2)CC(=O)N3)ncc1C(F)(F)F)S(C)(=O)=O,95.4
3,NC(=O)c1ccc(-c2cc3ncnc(SCC(=O)O)c3s2)cc1,0
4,Cn1ccc2ncnc(Oc3ccc(NC(=O)Nc4cc(C(C)(C)C)on4)c(Cl)c3)c21,11
5,COC(=O)Nc1nc2cc(Oc3ccc(NC(=O)Nc4cc(C(F)(F)F)ccc4Cl)cc3)ccc2[nH]1.Cl [GW697465],1
6,COc1cc2c(Nc3ccc(NC(=O)c4ccccc4)cc3)ncnc2cc1OCCCN1CCOCC1 [GSK301329],0
7,C[C@@H]1CNc2c(sc3ccc4nc(-c5ccc(O)cc5)ccc4c23)C(=O)N1,0
8,CN(c1cccc(CNc2nc(Nc3ccc4c(c3)CC(=O)N4)ncc2C(F)(F)F)c1)S(C)(=O)=O,93.3
9,O=C(Nc1ccc(Oc2ccc3nc(NC(=O)C4CC4)cn3n2)c(F)c1)c1cccn(-c2ccccc2)c1=O,19
10,Nc1nccc(-c2ccc3c(N)n[nH]c3c2)n1 [GSK1034945],0
11,CNC(=O)c1ccccc1Nc1nc(Nc2cccc(CS(C)(=O)=O)c2)ncc1C.O=CO [GSK1520489],97.5
12,C[C@@H](Oc1cc(-n2cnc3cc(-c4ccncc4)ccc32)sc1C(N)=O)c1ccccc1Cl [GSK479719],61
13,N#Cc1cccc(C(=O)NC2CCN(c3ccnc(Nc4ccc(F)cc4)n3)C2)c1 (centres unmarked) [GSK1379708],1
14,FC(F)(F)c1cc(Br)cc(Nc2nccc(-c3cnn4ncccc34)n2)c1 [GW810578],0
15,NC(=O)Nc1sc(-c2ccc(F)cc2)cc1C(N)=O [GW789449],39
16,CC(=O)Nc1ccc(-c2cc3ncnc(SCC(=O)O)c3s2)cc1,0
17,Cc1cccc2c(-c3ccncc3)c(-c3ccc(F)cc3)nn12.Cl [GW461487],0
18,O=C1NCCc2[nH]c(-c3ccncc3)cc21,0
19,CCn1c(-c2nonc2N)nc2cncc(CNC3CCNCC3)c21.Cl [SB-747651],3

row,SMILES,%Inh [%]
1,O=c1[nH]cc(-c2ccc(O)cc2)c2sc(-c3ccncc3)cc12 [GSK1033723],0
2,CCNCC(Cc1ccccc1)NC(=O)c1cc(Br)c(-c2ccnc3[nH]ccc23)s1.Cl.Cl (centres unmarked) [GSK1383280],0
3,O=C(Nc1ccccc1)c1cccc(Oc2ccc3nccn3n2)c1,0
4,Cl.c1ccc(Oc2ccc(Nc3ccnc4cc(-c5ccc(CN6CCNCC6)o5)ccc34)cc2)nc1 [GW567142],0
5,Cl.Nc1n[nH]c2cc(-c3ccccn3)ccc12 [GSK2189892],0
6,COc1ccc(Nc2nccc(N3CCC(NC(=O)c4cccc(C#N)c4)C3)n2)cc1 (centres unmarked) [GSK1379730],1
7,CC(C(=O)NC1CCN(c2ccnc(Nc3ccc(F)cc3)n2)C1)c1ccc(Cl)cc1 (centres unmarked) [GSK1379713],0
8,c1ccc(Oc2ccc(Nc3ccnc4ccc(-c5ccccn5)cc34)cc2)cc1 [GW407034],1
9,CS(=O)(=O)c1cccc(CNc2nc(Nc3ccc4c(c3)[C@@H]3C[C@@H]4CNC3=O)ncc2C(F)(F)F)c1,99.8
10,COc1cccc(OC)c1C(=O)Nc1cccc(-c2nn3ccccc3c2-c2ccnc(Nc3cccc(F)c3)n2)c1 [GSK361065],4
11,COC(=O)c1cccc(NC(=O)NC2CCN(c3ccnc(Nc4cc(OC)c(OC)c(OC)c4)n3)C2)c1 (centres unmarked) [GSK1379767],33
12,CC(C)c1nc(-c2cccc(NS(=O)(=O)c3ccccc3)c2)c(-c2ccnc(Nc3ccc4c(c3)CN(C)CC4)n2)s1 [GSK1649598],18
13,C[C@@H]1CCN(C(=O)N2CCCC2)C[C@@H]1N(C)c1ncnc2[nH]ccc12,97.4
14,CSc1nccc(-c2c(-c3ccc(F)cc3)ncn2CCCN2CCOCC2)n1.Cl [SB-217146],0
15,COc1cc2nccc(Nc3ccc(Oc4ccccc4)cc3)c2cc1OC.Cl [GI261656],0
16,Cc1ccc(Nc2ccnc(Nc3ccc4c(c3)CS(=O)(=O)C4)n2)cc1O.Cl [GW579362],94.2
17,Cc1nnc(-c2ccc3occ(-c4ccc(S(C)=O)cc4)c3n2)o1 (centres unmarked),0
18,O=C(NOCC1CC1)c1cc(Br)c(F)c(F)c1Nc1ccc(I)cc1Cl,0

# System: MLK2
# Conditions: concentration: 1 μM,replicates: in singlicate; n = 1
row,SMILES,%Inh [%]
1,O=C(Nc1cccc(Oc2ccc3nccn3n2)c1)Nc1cccc(C(F)(F)F)c1,39
2,CN(c1ccccc1CNc1nc(Nc2ccc3c(c2)CC(=O)N3)ncc1C(F)(F)F)S(C)(=O)=O,77
3,NC(=O)c1ccc(-c2cc3ncnc(SCC(=O)O)c3s2)cc1,0
4,Cn1ccc2ncnc(Oc3ccc(NC(=O)Nc4cc(C(C)(C)C)on4)c(Cl)c3)c21,21
5,COC(=O)Nc1nc2cc(Oc3ccc(NC(=O)Nc4cc(C(F)(F)F)ccc4Cl)cc3)ccc2[nH]1.Cl [GW697465],0
6,COc1cc2c(Nc3ccc(NC(=O)c4ccccc4)cc3)ncnc2cc1OCCCN1CCOCC1 [GSK301329],0
7,C[C@@H]1CNc2c(sc3ccc4nc(-c5ccc(O)cc5)ccc4c23)C(=O)N1,9
8,CN(c1cccc(CNc2nc(Nc3ccc4c(c3)CC(=O)N4)ncc2C(F)(F)F)c1)S(C)(=O)=O,82
9,O=C(Nc1ccc(Oc2ccc3nc(NC(=O)C4CC4)cn3n2)c(F)c1)c1cccn(-c2ccccc2)c1=O,32
10,Nc1nccc(-c2ccc3c(N)n[nH]c3c2)n1 [GSK1034945],0
11,CNC(=O)c1ccccc1Nc1nc(Nc2cccc(CS(C)(=O)=O)c2)ncc1C.O=CO [GSK1520489],80
12,C[C@@H](Oc1cc(-n2cnc3cc(-c4ccncc4)ccc32)sc1C(N)=O)c1ccccc1Cl [GSK479719],0
13,N#Cc1cccc(C(=O)NC2CCN(c3ccnc(Nc4ccc(F)cc4)n3)C2)c1 (centres unmarked) [GSK1379708],0
14,FC(F)(F)c1cc(Br)cc(Nc2nccc(-c3cnn4ncccc34)n2)c1 [GW810578],17
15,NC(=O)Nc1sc(-c2ccc(F)cc2)cc1C(N)=O [GW789449],25
16,CC(=O)Nc1ccc(-c2cc3ncnc(SCC(=O)O)c3s2)cc1,18
17,Cc1cccc2c(-c3ccncc3)c(-c3ccc(F)cc3)nn12.Cl [GW461487],0
18,O=C1NCCc2[nH]c(-c3ccncc3)cc21,0
19,CCn1c(-c2nonc2N)nc2cncc(CNC3CCNCC3)c21.Cl [SB-747651],0

row,SMILES,%Inh [%]
1,O=c1[nH]cc(-c2ccc(O)cc2)c2sc(-c3ccncc3)cc12 [GSK1033723],0
2,CCNCC(Cc1ccccc1)NC(=O)c1cc(Br)c(-c2ccnc3[nH]ccc23)s1.Cl.Cl (centres unmarked) [GSK1383280],6
3,O=C(Nc1ccccc1)c1cccc(Oc2ccc3nccn3n2)c1,0
4,Cl.c1ccc(Oc2ccc(Nc3ccnc4cc(-c5ccc(CN6CCNCC6)o5)ccc34)cc2)nc1 [GW567142],0
5,Cl.Nc1n[nH]c2cc(-c3ccccn3)ccc12 [GSK2189892],0
6,COc1ccc(Nc2nccc(N3CCC(NC(=O)c4cccc(C#N)c4)C3)n2)cc1 (centres unmarked) [GSK1379730],0
7,CC(C(=O)NC1CCN(c2ccnc(Nc3ccc(F)cc3)n2)C1)c1ccc(Cl)cc1 (centres unmarked) [GSK1379713],12
8,c1ccc(Oc2ccc(Nc3ccnc4ccc(-c5ccccn5)cc34)cc2)cc1 [GW407034],3
9,CS(=O)(=O)c1cccc(CNc2nc(Nc3ccc4c(c3)[C@@H]3C[C@@H]4CNC3=O)ncc2C(F)(F)F)c1,84
10,COc1cccc(OC)c1C(=O)Nc1cccc(-c2nn3ccccc3c2-c2ccnc(Nc3cccc(F)c3)n2)c1 [GSK361065],10
11,COC(=O)c1cccc(NC(=O)NC2CCN(c3ccnc(Nc4cc(OC)c(OC)c(OC)c4)n3)C2)c1 (centres unmarked) [GSK1379767],0
12,CC(C)c1nc(-c2cccc(NS(=O)(=O)c3ccccc3)c2)c(-c2ccnc(Nc3ccc4c(c3)CN(C)CC4)n2)s1 [GSK1649598],0
13,C[C@@H]1CCN(C(=O)N2CCCC2)C[C@@H]1N(C)c1ncnc2[nH]ccc12,33
14,CSc1nccc(-c2c(-c3ccc(F)cc3)ncn2CCCN2CCOCC2)n1.Cl [SB-217146],28
15,COc1cc2nccc(Nc3ccc(Oc4ccccc4)cc3)c2cc1OC.Cl [GI261656],0
16,Cc1ccc(Nc2ccnc(Nc3ccc4c(c3)CS(=O)(=O)C4)n2)cc1O.Cl [GW579362],100
17,Cc1nnc(-c2ccc3occ(-c4ccc(S(C)=O)cc4)c3n2)o1 (centres unmarked),0
18,O=C(NOCC1CC1)c1cc(Br)c(F)c(F)c1Nc1ccc(I)cc1Cl,0
